# Bioassay records deposited in PubChem by National Center for Advancing Translational Sciences (NCATS).
# TDP1 cell noCPT = qHTS for Inhibitors of human tyrosyl-DNA phosphodiesterase 1 (TDP1): qHTS in cells in absence of CPT; DT40 Tdp1-/- hTDP1 cells, no CPT, ATP luminescence, 48 h; Potency, µM (titrated, usually from 46.2 µM), usual class: inhibitors; AID 686978, 2013; 420,000 tested, 15% active; note: nearly all actives have a fitted effect of over 55% in size
#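 A cellular qHTS used chicken DT40 cells lacking endogenous Tdp1 but carrying stably transfected human TDP1. Compounds were applied without camptothecin, and cell growth kinetics were judged by ATP-dependent luminescence after ≥48 hr.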
# KAT2A inh = blocks human GCN5L2 histone acetyltransferase; GCN5L2 HAT assay, ThioGlo1 CoA-SH fluorescence; Potency, µM (doses to about 58.9 µM), hits mostly inhibitors; 390,000 tested, 0.21% active
#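 ThioGlo1-coupled HAT assay: 20nM GCN5L2, 70uM acetyl-CoA, 75uM H3(1-25) peptide, pH 7.5. Fluorescence read at 340/540nm at start and after 20 min at room temperature.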
# TDP1 block = inhibitors of human tyrosyl-DNA phosphodiesterase TDP1; Potency, µM (series often up to 130 µM), actives largely listed as inhibitors; Q9NUW8; 350,000 tested, 0.28% active; AID 485290; recombinant TDP1, AlphaScreen DNA substrate cleavage; note: nearly all actives have a fitted effect of over 40% in size
#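 Signal: AlphaScreen proximity between streptavidin donor and anti-FITC acceptor beads on intact substrate. Reaction: Tdp1 1 nM, substrate 15 nM final, 5 min RT after 15 min compound preincubation.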
# PLK1 PBD block = inhibitors of human PLK1 polo-box domain binding. Plk1 PBD binding of FITC phosphopeptide, fluorescence polarization. 360,000 tested, 2.8% active. P53350. Potency, µM, hits mostly inhibitors; note: series mostly up to about 57 µM; nearly all actives have a fitted effect of over 65% in size
# Target sequence (P53350 whole entry, looked up, the tested form may be a part): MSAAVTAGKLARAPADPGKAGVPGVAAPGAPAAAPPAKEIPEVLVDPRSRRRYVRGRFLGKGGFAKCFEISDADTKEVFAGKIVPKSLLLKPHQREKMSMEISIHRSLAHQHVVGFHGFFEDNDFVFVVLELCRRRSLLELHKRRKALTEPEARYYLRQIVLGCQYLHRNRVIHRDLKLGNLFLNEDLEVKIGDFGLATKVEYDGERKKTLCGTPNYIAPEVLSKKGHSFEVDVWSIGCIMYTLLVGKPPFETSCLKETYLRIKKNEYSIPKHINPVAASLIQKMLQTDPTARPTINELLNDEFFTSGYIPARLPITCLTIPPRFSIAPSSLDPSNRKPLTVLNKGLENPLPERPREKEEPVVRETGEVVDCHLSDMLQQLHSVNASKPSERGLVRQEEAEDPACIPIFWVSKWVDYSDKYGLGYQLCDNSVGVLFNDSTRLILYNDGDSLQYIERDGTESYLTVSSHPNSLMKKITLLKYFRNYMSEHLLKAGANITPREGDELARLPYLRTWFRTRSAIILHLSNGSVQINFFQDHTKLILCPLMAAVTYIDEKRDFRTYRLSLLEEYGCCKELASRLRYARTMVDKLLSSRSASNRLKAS
# VDR inhibitor = blocks the human vitamin D receptor; AID 504847; 400,000 tested, 0.93% active; VDR-SRC2-3 peptide fluorescence polarization, 2 h; Potency, µM, hits mostly inhibitors
#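 Compounds are added to VDR with labelled SRC2-3 coactivator peptide and held 2 h at room temperature. Inhibition of the VDR–peptide interaction is then read as a change in fluorescence polarization.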
# DT40 TDP1 CPT = growth inhibition of DT40 Tdp1-/-;hTDP1 cells with camptothecin (screen for TDP1 inhibitors). chicken DT40 Tdp1-/-;hTDP1 cells + 20 nM CPT, ATP luminescence, 48 h. Potency, µM (doses to about 46.2 µM), most hits filed as inhibitors. 420,000 tested, 12% active. AID 686979; note: nearly all actives have a fitted effect of over 55% in size
#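 Chicken DT40 Tdp1-/- cells complemented with human TDP1, 400 cells/well, exposed to compounds plus 20 nM camptothecin for at least 48 h at 37 C; viability read as ATP content by CellTiter-Glo luminescence.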
# A number is an active result; n = inactive; u = inconclusive; x = no result given; [ ] = another dose, or the depositor's remark. The list is not random: actives were taken first. Their share in the collection is about 18%. Calls come from the whole dose curve; as a rule, active = well fitted curve in the direction sought with a large enough effect; inconclusive = small, poorly fitted or top-dose-only effect, or another doubt; inactive = no such curve, though single readings can be large; an effect the other way counts as inactive or inconclusive.
SMILES,TDP1 cell noCPT,KAT2A inh,TDP1 block,PLK1 PBD block,VDR inhibitor,DT40 TDP1 CPT
O=C(CNC(=O)c1ccco1)NCC(=O)OCc1ccc(Cl)cc1Cl,n,n,n,n,n,n
CCC(C)(C)NC(=O)c1cccc(NC(=O)C(C)C)c1,u,n,x,21µM,n,n
Cc1ccc(S(=O)(=O)N2CCCC2CNC(=O)c2ccc(F)c(F)c2)cc1 (stereo unspecified),18µM,n,n,n,n,u
COc1cc(S(=O)(=O)Nc2ccc(C)cc2)ccc1N=Cc1c(C)[nH]n(-c2ccccc2)c1=O,u,n,n,n,n,9.2µM
Cn1c(O)c(C2=c3ccccc3=NC2=O)[nH]c1=S,n,n,n,n,n,n
CCCN1CCN(CCNC(=O)Nc2ccc(OC)cc2OC)CC1,n,n,n,x,n,n
COc1ccc(N2CC(NC(=O)c3ccco3)CC2=O)cc1 (stereo unspecified),n,n,n,x,n,n
Cc1ccc(N2CCN(S(=O)(=O)c3cc(C(=O)Nc4cc(Cl)cc(Cl)c4)ccc3F)CC2C)cc1 (stereo unspecified),16µM,n,n,x,n,u
CN(C)S(=O)(=O)c1cccc(NC(=O)c2cccc(NS(=O)(=O)c3ccccc3)c2)c1,u,n,n,n,n,21µM
COCCN1CC(=O)N(c2cccc(C)c2C)C(c2ccc(Cl)cc2)C1=O (stereo unspecified),n,n,n,n,n,n
CCC(C(=O)Nc1ccc(C(C)C)cc1)n1nc(C)n2c(cc3cc(C)ccc32)c1=O (stereo unspecified),u,n,n,x,n,23µM
O=C(CC1N=C2c3ccccc3N=C(SCc3cccc(F)c3)N2C1=O)NCc1cccs1 (stereo unspecified),u,n,n,x,n,u
COc1cccc(-c2nn(C)c3sc(C(=O)NCc4ccc(OC)cc4OC)cc23)c1,u,n,n,x,n,u
Cc1ccc(CN2CCCn3nc(C(=O)NCc4ccc(OC(C)C)cc4)cc3C2=O)cc1,16µM,n,n,x,n,18µM
O=C(CCN1C(=O)/C(=C\c2ccccc2Cl)SC1=S)N1CCN(c2ccccc2)CC1,10.3µM,n,n,n,n,16.4µM
Cc1csc(NC(=O)/C=C/c2ccco2)n1,u,n,n,n,n,u
COc1cc(-c2coc3c(C(=O)NCc4ccc(N(C)C)cc4)cccc23)ccc1O,u,x,x,n,x,16µM
Cc1ccc(C)c(N(CC(=O)NC2CCCCC2)C(=O)c2snc(C(N)=O)c2N)c1,n,n,n,n,n,u
O=C(Nc1ccccc1F)C(=Cc1sc(N2CCOCC2)nc1-c1ccccc1)C(=O)Nc1ccccc1F,5.2µM,n,n,u,n,1.6µM
CCn1c2ccccc2c2cc(NS(=O)(=O)c3ccccc3C)ccc21,21µM,n,n,n,n,u
CCCCN(C)c1nc2c(S(=O)(=O)c3ccc(CC)cc3)nnn2c2ccc(Cl)cc12,10µM,n,n,x,n,12µM
OCc1ccccc1CNCc1ccccc1,n,n,n,n,n,n
CSc1ccccc1OCc1cc(C(=O)NC2CCc3ccccc32)no1 (stereo unspecified),n,n,n,n,n,n
CCOC(=O)/C(C#N)=C\c1cc(C)n(-c2ccccc2)c1C,u,n,n,n,n,u
Nc1nc(SCC(=O)O)c2[nH]cnc2n1,n,x,n,x,n,n
SMILES,TDP1 cell noCPT,KAT2A inh,TDP1 block,PLK1 PBD block,VDR inhibitor,DT40 TDP1 CPT
O=C(CCC(=O)N1CC2CCCN2c2ccccc21)NCc1ccc(F)cc1 (stereo unspecified),u,n,n,x,n,u
COC(=O)c1ccsc1NC(=O)CCS(=O)(=O)c1ccccc1,u,n,n,n,n,u
Cc1ccc(-c2[nH]c3cc(C(N)=O)ccc3c(=O)c2O)cc1,18µM,n,n,n,n,u
C1CCCNCC1,x,x,n,x,x,x
CCc1cc2c(SCC(=O)NC3CCCC3)ncnc2s1,u,x,x,n,x,u
COc1ccc(-c2nc(SCC(=O)Nc3ccc4c(c3)OCCO4)c(-c3ccc(C)cc3)[nH]2)cc1OC,18µM,n,n[12.3 µM],x,n,u
C#CCN(C(=O)c1ccc(OC2CCN(C(=O)CCOC)CC2)cc1)C1CCCCC1,u,n,x,n,n,23µM
COc1ccc(C2=C/C(=C\c3ccccc3OC(C)=O)C(=O)O2)cc1,15µM,n,x,n,n,21µM
CCOc1ccc(S(=O)(=O)NCc2ccncc2)cc1,0.52µM,n,n,n,n,0.46µM
CCOC(=O)c1c2c3c(cccc3n(C)c1=O)C(=O)c1ccccc1-2,u,n,x,n,n,u
Cc1c(C(=O)OCC(=O)N(C)CC(=O)Nc2ccc(F)cc2)oc2ccccc12,n,n,n,n,n,n
COc1ccc(C(C(=O)NC2CCCC2)N(C(=O)c2snc(C(N)=O)c2N)c2cc(C)ccc2OC)cc1OC (stereo unspecified),18µM,n,n,n,n,u
CC(C)OC(=O)c1ccc(NC(=O)Cn2c(-c3nonc3N)nc3ccccc32)cc1,n,n,x,n,n,n
CC(C)(C)c1ccc(-c2nnc(SCC(=O)NC3CCS(=O)(=O)C3)n2N)cc1 (stereo unspecified),n,n,n,u,n,n
NC(=S)N/N=C/c1coc2c(ccc3ccccc32)c1=O,n,n,n,n,n,n
CN(CCOc1ccccc1)CC(=O)Nc1ccc(Br)cc1F,16.4µM,n,x,n,n,u
c1cc2c(cc1C1CCCCC1)c1c3n2CCN[C@H]3CCC1,11µM,n,n,x,n,11µM
CCc1ccc(N2CC(C(=O)Nc3ccccc3N3CCCC3)CC2=O)cc1 (stereo unspecified),11.6µM,x,x,n,x,11.6µM
COc1ccccc1NS(=O)(=O)c1cccc(NC(=O)NCCCl)c1,u,n,n,27µM,u,21µM
CN(C)c1ccc(NC(=O)CSC2=Nc3ccccc3C3=NC(CC(=O)NCc4ccccc4)C(=O)N23)cc1 (stereo unspecified),n,n,n,x,n,n
COc1ccc(Br)cc1C(=O)Nc1ccccc1N1CCN(C(=O)c2ccccc2)CC1,16µM,n,n,24µM,n,u
CCOC(=O)C1=C(c2ccccc2)NC(=O)NC1c1cc(OC)c(O)c([N+](=O)[O-])c1 (stereo unspecified),u,n,x,n,n,n
CC(C)(C)c1ccc(C(=O)NCC2CCCN2S(=O)(=O)c2ccccc2)cc1 (stereo unspecified),12µM,n,x,n,n,8.2µM
